HepG2 tox: counter-screen for TGF-b inhibitors: cytotoxicity in HepG2 cells; HepG2 CAGA-GFP viability, ATP luminescence, 18 h; Potency, µM (top dose mostly 46.1 µM), for inactives: at the highest dose activity change, negative = cytotoxicity, hits mostly cytotoxic; actives 0.76% (n = 410,000); AID 588856; further: potency means the concentration at half of the fitted maximal effect
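HepG2 CAGA-GFP cells (1000/well, DMEM with 1% FBS) received compound, then TGF-beta at 500 pg/mL final, and were incubated 18 hours at 37 degrees C. Viability was read by CellTiter-Glo luminescence. Media-only wells were set as complete cell-killing and DMSO as no toxicity.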
ATXN2 expr inh: inhibitors of ATXN2 expression. HEK-293 ATXN2-luciferase reporter, luminescence, 24 h. Potency, µM (series often up to 57 µM), without a hit: at the highest dose activity change, negative = inhibition, actives largely listed as inhibitors. actives 0.72% (n = 360,000). AID 1745845; further: potency means the concentration at half of the fitted maximal effect; on the % scale 0 is the no-effect control and ±100 the full control effect; nearly all actives have a fitted effect of over 55% in size
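ATXN2-luciferase reporter cells (luciferase flanked by upstream and downstream ATXN2 gene portions) were treated 24 h at 37 °C with compounds at up to 57 uM. SteadyGlo luminescence gave expression; GF-AFC fluorescence gave viability.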
uPA surface inh: cell surface uPA generation inhibition | cell surface uPA generation assay, qHTS | Potency, µM (highest dose often 38.3 µM), without a hit: top-dose activity change, negative = inhibition, usual class: inhibitors | actives 0.31% (n = 330,000); active means well fitted inhibition curve with a large enough effect; inconclusive means small, poorly fitted or top-dose-only effect; inactive means no such curve, though single readings can be large or run the other way; tested in mouse RAW 264.7 cells; further: potency means the concentration at half of the fitted maximal effect; on the % scale 0 is the no-effect control and ±100 the full control effect; nearly all actives have a fitted effect of over 55% in size
Giardia killer: Giardia lamblia killing | Giardia lamblia trophozoite viability | activity change, % at 7.66 µM, hits read low | actives 0.15% (n = 340,000) | AID 540267; in the data active means activity change below about -80%; inconclusive means between about -30% and that limit;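 further: parasites exposed to compound for two days anaerobically before the ATP read; on the % scale 0 is the no-effect control and ±100 the full control effect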
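Each well holds 100 Giardia trophozoites and compound. After two days (48 hrs) at 37 deg C in anaerobic conditions, ATP is quantified by luminescence.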
TGFb inhibitor: TGF-b pathway inhibition. HepG2 CAGA-GFP TGF-b/SMAD3 reporter, GFP fluorescence, 18 h; TGF-beta stimulated, 500 pg/mL final. Potency, µM (highest dose often 46.1 µM), without a hit: at the highest dose activity, negative = inhibition, usual class: inhibitors. actives 1.2% (n = 410,000). AID 588855; further: potency means the concentration at half of the fitted maximal effect; on the % scale 0 is the no-effect control and ±100 the full control effect; nearly all actives have a fitted effect of over 65% in size
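Inhibition was scored as loss of TGF-beta-induced (500 pg/mL final, 18 hours, 37 degrees C) GFP in HEPG2 cells carrying a CAGA-GFP reporter, in DMEM with 1% FBS. Well GFP was summed per cell; Activity was normalised to unstimulated and stimulated DMSO wells, then concentration-response fitting.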
S2 tox: reduces viability in counter-screen for ATXN expression inhibitors | S2 cells (HEK-293 line with an ATXN2-luciferase reporter) viability, CellTiter-Fluor protease fluorescence, 24 h | Potency, µM (top dose mostly 56.7 µM), usual class: cytotoxic | actives 0.49% (n = 400,000); further: potency means the concentration at half of the fitted maximal effect; nearly all actives have a fitted effect of over 40% in size
Active calls of the source: *; i = inactive; ? = inconclusive; · = no result given; [ ] = dose if it differs, or a comment. Rows were chosen to be rich in hits. Some 2.6% of all compounds tested hit in one or more screens of this group. Unless noted, the call rests on the fitted dose curve; in most records, active means well fitted curve in the direction sought with a large enough effect; inconclusive means small, poorly fitted or top-dose-only effect, or another doubt; inactive means no such curve, though single readings can be large; an effect the other way counts as inactive or inconclusive.

SMILES	HepG2 tox	ATXN2 expr inh	uPA surface inh	Giardia killer	TGFb inhibitor	S2 tox
c1ccc(CCNc2ncnc3nc[nH]c23)cc1	-0.1%	41.3%	-4.3%	2.0	-24.8%	i
CN(Cc1cnn(Cc2ccccc2)c1)C(=O)c1cccc(S(=O)(=O)N2CCOCC2)c1	-1.3%	-11.1%	6.31µM*	-0.3	-15.2%	?
Cc1ccc(CNC(=O)c2ccc(CSCc3c(F)cccc3Cl)o2)cc1	-25.9%	15.1%	·	·	15.8µM*	i
CC(C(=O)N1CCc2ccccc21)N1CCN(S(=O)(=O)c2ccc(C(F)(F)F)cc2)CC1 (stereo not given)	-0.6%	-13.5%	-2.4%	-1.3	0.0%	?
O=Nc1ccc(/C=C/c2ccnc3ccccc23)cc1	-26.5%	·	·	·	-6.3%	·
Cc1ccccc1Oc1nc2c(C)cccn2c(=O)c1/C=C(\C#N)C(=O)NC1CCS(=O)(=O)C1 (stereo not given)	6.31µM*	-31.3%	-9.0%	1.4	?	?
CC[N+]1(CC(=O)c2ccc(Cl)cc2)CCCCC1	2.6%	·	·	·	0.5%	·
Cc1ccc(C)c(Nc2nc(NCc3ccco3)nc3nccnc23)c1	-3.0%	·	·	-21.2	2.3%	·
COCc1c(C(=O)N2CCC(N(C)C)C2)cnn1-c1ncc2c(n1)-c1ccccc1CCC2 (stereo not given)	·	·	·	·	·	i
COc1ccccc1-c1nnc(SC2CCc3ccccc3NC2=O)s1 (stereo not given)	1.4%	11.4%	·	10.9	12.6µM*	i
Cc1cccc(N(C)S(=O)(=O)c2ccc(-c3cc(C)no3)s2)c1	-27.0%	11.8%	?	13.3	11.2µM*	i
O=C(Nc1ccc(F)c(Cl)c1)c1cc(C2CCCN(S(=O)(=O)c3cccs3)C2)on1 (stereo not given)	-15.0%	-12.8%	·	·	8.4%	?
CCc1ccc(CNc2ccc3c(c2)ncn3CC)cc1	1.9%	60.3%	-9.5%	0.4	5.0%	i
Cc1ccccc1-n1cc(CNC(=O)CN2Cc3ccccc3OC(C)C2)cn1 (stereo not given)	·	·	·	·	·	i
COc1cccc(Cc2nc3cccnc3n2C2CCN(Cc3ccc(C)s3)CC2)c1	·	·	·	·	·	i
O=S(=O)(c1ccccc1)N1CCN=C1SCc1cccc(Cl)c1	-7.5%	-13.4%	-5.8%	5.7	12.6µM*	i
COc1ccc(NC(=O)/C(Cl)=C(/Cl)S(=O)Cc2ccccc2)cn1 (stereo not given)	7.08µM*	2.82µM*	-11.7%	-20.6	3.98µM*	4.47µM*
O=[N+]([O-])c1cc(C(F)(F)F)ccc1NCCNC(=S)Nc1ccc(Cl)cc1	10µM*	?	?	-1.0	5.01µM*	?
CCC(CC)COC(=O)C1=C(C)NC(=O)NC1c1ccc(N(C)C)cc1 (stereo not given)	7.94µM*	·	2.6%	8.2	?	i
COc1ccc(C=C(C(C)=O)C(=O)c2ccccc2)cc1	-23.3%	-19.1%	·	·	-8.8%	i
C=C1CC2C3CCC4=CC(=O)C=C[C@]4(C)[C@@]3(F)[C@@H](O)C[C@]2(C)[C@@]1(O)C(=O)COC(C)=O (stereo not given in full)	·	·	·	·	·	i
Cc1ccc2c(c1)c1c(n2CC(O)CNC2CCCC2)CCCC1 (stereo not given)	-101.2%	·	?	1.8	?	25.1µM*
CCN1C(=O)CC(CC(=O)N2CCC(c3nc4ccc(F)cc4[nH]3)CC2)(c2ccccc2C)C1=O (stereo not given)	·	·	·	·	·	i
O=C(NCc1nc2ccccc2[nH]1)C1=C[C@H](c2ccc(C(F)(F)F)cc2)C[C@H](OCc2ccc(CO)cc2)O1	-31.0%	?	?	-7.3	11.2µM*	?
CCCOc1ccc(C(=O)Nc2nonc2-c2ccc(OCC)cc2)cc1	0.0%	·	·	·	0.0%	·
SMILES	HepG2 tox	ATXN2 expr inh	uPA surface inh	Giardia killer	TGFb inhibitor	S2 tox
O=C(CCc1ccccc1)NCC(c1ccco1)N1CCc2ccccc21 (stereo not given)	-2.4%	-10.3%	3.16µM*	-7.4	?	i
CC(=O)N[C@H]1[C@H]([C@H](O)[C@H](O)CO)OC(C(=O)O)=C[C@@H]1N=C(N)N	·	8.1%	·	·	·	i
Oc1ccccc1C1C=C(c2ccc3c(c2)OCO3)NC(c2cccc(Br)c2)N1 (stereo not given)	-93.2%	·	·	-18.4	?	·
CN1C(=O)/C(=C/c2ccc(O)c([N+](=O)[O-])c2)NC1=S	-2.3%	-10.6%	3.8%	?	-0.6%	25.1µM*
CNC[C@H](O)[C@@H](O)[C@H](O)[C@H](O)CO	·	10.6%	·	·	·	i
CCOC(=O)c1sc(NC(=O)c2ccc(C)o2)nc1C	5.01µM*	8.4%	?	-23.3	?	i
CCc1nc2ccc(C(=O)Nc3ccc(Cl)c(Cl)c3)cn2c1N(C)Cc1ccc(OC)cc1	-44.1%	?	·	·	11.2µM*	·
COc1cc(F)ccc1-c1cc(C(=O)Nc2ccc(C)c(NS(C)(=O)=O)c2)[nH]n1	-61.3%	2.8%	·	·	?	i
Cc1c(C(=O)O)c(O)cc2c1C(=O)c1c(O)c([C@@H]3O[C@H](CO)[C@@H](O)[C@H](O)[C@H]3O)c(O)c(O)c1C2=O	-8.6%	0.0%	-7.5%	1.0	-19.0%	17.8µM*
COCCNC(=O)c1sc2ncccc2c1-n1c(C)ccc1C	5.5%	-2.3%	·	·	14.1%	i
CC1CC2(C)Oc3ccccc3CC2C(C)C1CNCCCN(C)C (stereo not given)	12.6µM*	14.1µM*	-15.3%	-0.7	?	?
CC1CCc2c(sc(NC(=O)c3cc4nc(-c5ccc(Cl)cc5)cc(C(F)(F)F)n4n3)c2C#N)C1 (stereo not given)	14.2%	11.5%	·	·	-8.3%	i
CCn1cc([N+](=O)[O-])c(C(=O)N2N=C(c3ccc4ccccc4c3)CC2c2ccccc2O)n1 (stereo not given)	-75.4%	?	-5.4%	-10.5	14.1µM*	?
CNC(=O)COC(=O)c1ccccc1C(=O)c1ccc(Cl)c([N+](=O)[O-])c1	-14.8%	·	?	5.4	-23.5%	10µM*
Nc1cccc(Oc2cnccn2)c1	5.2%	·	4.4%	12.6	-2.1%	i
CC(C)C[C@H]1CNC(=O)C(=O)N1C[C@H]1CCCN1C[C@H](CC(C)C)N1C[C@H](Cc2ccccc2)N(CC2CCCCC2)C(=O)C1=O	·	17.4%	·	·	·	i
O=C(Nc1nc2ccccc2s1)c1ccc([N+](=O)[O-])o1	-30.4%	·	-5.0%	-99.7*	?	?
COCC(C)n1c(C)cc(C(=O)CN2c3cccc4cccc(c34)S2(=O)=O)c1C (stereo not given)	-23.5%	2.5%	9.5%	-8.4	-0.7%	i
Cc1c(N)nc(C(CC(N)=O)NCC(N)C(N)=O)nc1C(=O)NC(C(=O)NC(C)C(O)C(C)C(=O)NC(C(=O)NCCc1nc(-c2nc(C(=O)NCCCN[C@@H](C)c3ccccc3)cs2)cs1)C(C)O)C(O[C@@H]1O[C@@H](CO)[C@@H](O)[C@H](O)[C@@H]1O[C@H]1O[C@H](CO)[C@@H](O)[C@H](OC(N)=O)[C@@H]1O)c1cnc[nH]1 (stereo not given in full)	·	·	·	·	·	i
O=S(=O)(c1ccccc1)N(CC(O)Cn1c2ccccc2c2ccccc21)c1ccccc1 (stereo not given)	-40.1%	?	-10.3%	-8.0	?	?
Cc1oc2ncnc(N3CCCCC3)c2c1C(=O)N1CCN(c2ccc(Cl)cc2)CC1	5.2%	3.3%	·	·	-1.7%	i
Cc1ccc(-c2cc(C(=O)N3CCN(c4ccc(O)cc4)CC3)c3ccccc3n2)cc1	-27.6%	·	10µM*	10.0	?	i
